In PubChem BioAssay (NCATS):
Values joined by “and” are separate entries in the source; they are usually repeats but may differ in a detail not shown here. Equal entries are not always repeated. Results filed as inconclusive are left out. A call without a number means that no potency is given here. Active and inactive are the calls of the source. The call rests on the fitted dose curve; in most records, active means well fitted curve in the direction sought with a large enough effect; inconclusive means small, poorly fitted or top-dose-only effect, or another doubt; inactive means no such curve, though single readings can be large; an effect the other way counts as inactive or inconclusive.

Legend:
[1] = target: Metallo-beta-lactamase type 2 (Klebsiella pneumoniae) (UniProt C7C422); test: qHTS to identify inhibitors of the New Delhi Metallo-beta-lactamase (NDM): assay validation screen against the NCATS LOPAC Collection (AID 1794843);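 further: nitrocefin turnover by NDM-1 measured as 485 nm absorbance at plateau; series mostly up to about 38 µM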
Summary of the method: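 Enzyme 2 nM final, 50 mM HEPES pH 7.0, 1 uM ZnSO4, 0.01% Tween20; cpds in DMSO, preincub w/ enzyme; + nitrocefin (50 uM stock); A485 at plateau; no-enzyme column as blank.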

[2] = target: Glutathione peroxidase 1 (Homo sapiens) (UniProt P07203); test: Primary qHTS Assay for Inhibitors of Recombinant Selenoprotein Glutathione Peroxidase 1 (GPX1) (AID 1845191); further: nearly all actives have a fitted effect of over 65% in size; further: potency means the concentration at half of the fitted maximal effect
Summary of the method: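 10 nM GPX1 + cpd, 30 min RT; start w/ 1 mM GSH, 0.5 mM cumene hydroperoxide, 0.5 mM NADPH, 100 nM GR, 0.01% BSA; buffer 50 mM Tris-HCl pH 7.5, 2 mM EDTA, 150 mM NaCl; Fl 340/450, 0 & 15 min.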

[3] = target: Phospholipid hydroperoxide glutathione peroxidase GPX4 (Homo sapiens) (UniProt P36969); test: Primary qHTS Assay for Inhibitors of Recombinant Selenoprotein Glutathione Peroxidase 4 (GPX4) (AID 1845192); further: nearly all actives have a fitted effect of over 65% in size
Summary of the method: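 NADPH consumption, followed by fluorescence at 340/450 nm between 0 and 15 min, reports GPX4 activity via coupled glutathione reductase (100 nM). Enzyme 200 nM was pre-exposed to compound 30 min; 0.5 mM cumene hydroperoxide and 1 mM GSH served as substrates.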

Phospholipid hydroperoxide glutathione peroxidase GPX4 (Homo sapiens), sequence (P36969 whole entry, looked up): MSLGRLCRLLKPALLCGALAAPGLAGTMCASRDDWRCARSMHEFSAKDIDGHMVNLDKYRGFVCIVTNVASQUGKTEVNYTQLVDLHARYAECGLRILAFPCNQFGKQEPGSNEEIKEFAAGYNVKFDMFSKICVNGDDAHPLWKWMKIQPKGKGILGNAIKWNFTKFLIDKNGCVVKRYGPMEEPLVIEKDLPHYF
Glutathione peroxidase 1 (Homo sapiens), sequence (P07203 whole entry, looked up): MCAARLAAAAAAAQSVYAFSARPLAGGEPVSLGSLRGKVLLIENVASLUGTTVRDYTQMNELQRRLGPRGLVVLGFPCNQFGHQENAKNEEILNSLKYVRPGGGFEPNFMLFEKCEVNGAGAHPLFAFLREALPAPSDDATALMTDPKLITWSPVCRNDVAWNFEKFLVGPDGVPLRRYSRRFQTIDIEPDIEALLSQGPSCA
Metallo-beta-lactamase type 2 (Klebsiella pneumoniae), sequence (C7C422 whole entry, looked up): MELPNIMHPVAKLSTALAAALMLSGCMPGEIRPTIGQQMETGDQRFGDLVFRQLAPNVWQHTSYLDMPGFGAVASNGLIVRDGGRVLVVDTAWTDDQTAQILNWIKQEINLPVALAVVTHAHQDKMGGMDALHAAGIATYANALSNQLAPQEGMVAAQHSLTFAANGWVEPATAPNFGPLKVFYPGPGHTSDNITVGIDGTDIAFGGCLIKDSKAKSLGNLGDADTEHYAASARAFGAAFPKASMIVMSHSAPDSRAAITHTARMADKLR

| SMILES | Potency [1] | Potency [2] | Potency [3] |
| --- | --- | --- | --- |
| COC1(C2=NCCN2)COc2ccccc2O1 (stereo unspecified) | inactive | inactive | inactive |
| NC/C=C\C(=O)O | inactive | inactive | inactive |
| N=C(N)c1ccc(N)cc1 | inactive | inactive | inactive |
| NCC(O)c1ccc(O)c(O)c1 (stereo unspecified) | inactive | inactive | inactive |
| CC(C)[C@@H]1CC[C@@H](C)C[C@@H]1P(=O)(c1ccccc1)c1ccccc1 | inactive | inactive | inactive |
| C[C@H](O)C(=O)C1=Nc2c(nc(N)[nH]c2=O)NC1 | inactive | inactive | inactive |
| Oc1ccc(Cn2cc[nH]c2=S)cc1 | inactive | inactive | inactive |
| CC1CCN(CC[C@H]2CCCN2S(=O)(=O)c2cccc(O)c2)CC1 | inactive | inactive | inactive |
| O=c1ccn([C@@H]2O[C@H](COP(=O)(O)OP(=O)(O)O)[C@@H](O)[C@H]2O)c(=O)[nH]1 | inactive | inactive | inactive |
| CN(CC[C@@H](Oc1ccc(C(F)(F)F)cc1)c1ccccc1)CC(=O)O | inactive | inactive | inactive |
| C/C(=C\c1ccc(C(=O)O)cc1)c1ccc2c(c1)C(C)(C)CCC2(C)C | inactive | inactive | inactive |
| S=C(S)N1CCCC1 | inactive | inactive | inactive |
| N#Cc1cc([N+](=O)[O-])c2sc(C(N)=O)[n+]([O-])c2c1 | inactive | inactive | inactive |
| Cn1c(=O)c2c(nc(/C=C/c3cccc(Cl)c3)n2C)n(C)c1=O | inactive | inactive | inactive |
| COc1cc2c(CCNC(C)=O)c[nH]c2cc1O | inactive | inactive | inactive |
| COC(=O)C1=C(C)NC(C)=C([N+](=O)[O-])C1c1ccccc1C(F)(F)F (stereo unspecified) | inactive | inactive | inactive |
| COc1ccccc1N1CCN(CCCNc2c(C)c(=O)n(C)c(=O)n2C)CC1 | inactive | inactive | inactive |
| C#CC(N)CCC(=O)O (stereo unspecified) | inactive | inactive | inactive |
| c1ccc2c(c1)CC(N1CCN(c3cccc4c3OCCO4)CC1)C2 | inactive | inactive | inactive |
| CC1=C(C(=O)O)N2C(=O)[C@@H](NC(=O)C(N)C3=CCC=CC3)[C@H]2SC1 (stereo partly specified) | inactive | inactive | inactive |
| C=CCN1CCc2c(cc(O)c(O)c2Br)[C@@H](c2ccccc2)C1 | inactive | inactive | inactive |
| OCC1NCC(O)C(O)C1O (stereo unspecified) | inactive | inactive | inactive |
| CCCC[C@@]1(C2CCCC2)Cc2cc(OCC(=O)O)c(Cl)c(Cl)c2C1=O | inactive | inactive | inactive |

| SMILES | Potency [1] | Potency [2] | Potency [3] |
| --- | --- | --- | --- |
| O=C(O)C1CCCNC1 (stereo unspecified) | inactive | inactive | inactive |
| C=CC[C@H](N)C(=O)O | inactive | inactive | inactive |
| NC(=O)CC[C@H](N)C(=O)O | inactive | inactive | inactive |
| O=C(O)C1=CCCN(CCON=C(c2ccccc2)c2ccccc2)C1 | inactive | inactive | inactive |
| O=C(c1ccc2c(c1)OCCO2)N1CCCCC1 | inactive | inactive | inactive |
| Nc1ncnc2c1ncn2C1CCCC1 | inactive | inactive | inactive |
| c1ccc(CN2CCC3(CCCc4ccccc43)CC2)cc1 | inactive | inactive | inactive |
| N[C@H](C(=O)O)[C@H](O)C(=O)O | inactive | inactive | inactive |
| C[C@@]1(C2CCCC2)Cc2cc(OCC(=O)O)c(Cl)c(Cl)c2C1=O | inactive | inactive | inactive |
| CCCCCCCC/C=C\CCCCCCCC(=O)NCCc1ccc(O)c(O)c1 | inactive | inactive | inactive |
| NCC(O)(CS(=O)(=O)O)c1ccc(Cl)cc1 (stereo unspecified) | inactive | inactive | inactive |
| O=C(O)c1ccccc1Nc1cccc(OCc2ccc3ccccc3n2)c1 | inactive | inactive | inactive |
| NCC(O)C1CCCCCCC1 (stereo unspecified) | inactive | inactive | inactive |
| COc1ccc(C(=O)NCc2cccnc2)cc1C(=O)NCc1cccnc1 | inactive | inactive | inactive |
| CC[C@@H]1Cc2cc(O)ccc2C2=C1c1ccc(O)cc1C[C@H]2CC | inactive | inactive | inactive |
| CC(N)(C(=O)O)c1ccc(C(=O)O)cc1 (stereo unspecified) | inactive | inactive | inactive |
| O=[N+]([O-])c1cccc2c(Br)[nH]nc12 | inactive | inactive | inactive |
| CCC(=O)N1CCN(C(=O)c2ccccc2)CC1 | inactive | inactive | inactive |
| CC(N)=O | inactive | inactive | inactive |
| Cc1ccc2c(c1)C(N1CCN(C)CC1)=Nc1cccnc1N2 | inactive | inactive | inactive |
| CC(C)(CO)Cc1cc(C(C)(C)C)c(O)c(C(C)(C)C)c1 | inactive | inactive | inactive |
| Cc1nc(N=Nc2ccc(C(=O)O)cc2)c(COP(=O)(O)O)c(C=O)c1O | inactive | inactive | inactive |
| COc1cc(N)c(Cl)cc1C(=O)OCCN1CCCCC1 | inactive | inactive | inactive |

| SMILES | Potency [1] | Potency [2] | Potency [3] |
| --- | --- | --- | --- |
| CC(C)(C)c1ccc(/C=C/C(=O)Nc2ccc3c(c2)OCCO3)cc1 | inactive | inactive | inactive |
| O=C1C2C=CC=CC2=NC(=S)N1CCN1CCC(=C(c2ccc(F)cc2)c2ccc(F)cc2)CC1 (stereo unspecified) | inactive | inactive | inactive |
| O=C(O)[C@H]1NCCC[C@H]1C(=O)O | inactive | inactive | inactive |
| Cc1nc(N=Nc2cc(S(=O)(=O)O)c3cc([N+](=O)[O-])cc(S(=O)(=O)O)c3c2)c(COP(=O)(O)O)c(C=O)c1O | inactive | inactive | inactive |
| O=C(OCCN1CCOCC1)C1(c2ccccc2)CCCCC1 | inactive | inactive | inactive |
| COc1ccc2c(c1)CCC1C2CC[C@@]2(C)C1CC[C@@H]2NCCCCCCN1C(=O)C=CC1=O (stereo partly specified) | inactive | inactive | inactive |
| Cc1cccc(C)c1OCC(N)C(C)C (stereo unspecified) | inactive | inactive | inactive |
| Cn1ccnc1 | inactive | inactive | inactive |
| COc1cc(CNC(=O)CCCCCCC(C)C)ccc1O | inactive | inactive | inactive |
| O=c1[nH]c(=O)c2nc3ccccc3nc2[nH]1 | inactive | inactive | inactive |
| O=c1cc(-c2ccccc2F)[nH]c2cc3c(cc12)OCO3 | inactive | inactive | inactive |
| O=C(O)c1cccnc1C(=O)O | inactive | inactive | inactive |
| COc1ccc(-c2ccc(N)[n+](CCCC(=O)O)n2)cc1 | inactive | inactive | inactive |
| O=c1ccc2c(OCCCCc3ccccc3)c3ccoc3cc2o1 | inactive | inactive | inactive |
| Brc1c(Br)c(Br)c2[nH]cnc2c1Br | inactive | inactive | inactive |
| Nn1nnc2ccccc21 | inactive | inactive | inactive |
| CC(C)C[C@H](NC(=O)[C@H](O)[C@H](N)Cc1ccccc1)C(=O)O | inactive | inactive | inactive |
| COC(=O)C(N)Cc1ccc(Cl)cc1 (stereo unspecified) | inactive | inactive | inactive |
| CCCCCCCCCCC/C=C\C(C)(C)/C=C\CCCC(=O)O | inactive | inactive | inactive |
| N[C@@H](Cc1ccc(O)c(I)c1)C(=O)O | inactive | inactive | inactive |
| [N-]=[N+]=Nc1ccc(C(=O)CSC[C@H](NC(=O)CC[C@H](N)C(=O)O)C(=O)NCC(=O)O)cc1 | inactive | inactive | inactive |
| OC1(c2ccc(Cl)cc2)CCN(Cc2c[nH]c3ccccc23)CC1 | inactive | inactive | inactive |
| Cc1cc(Cn2cnc3c2C[C@@H](C(=O)O)N(C(=O)C(c2ccccc2)c2ccccc2)C3)ccc1N | inactive | inactive | inactive |

| SMILES | Potency [1] | Potency [2] | Potency [3] |
| --- | --- | --- | --- |
| Cc1nc2c(OCc3ccccc3)cccn2c1CC#N | inactive | inactive | inactive |
| NC(=O)c1cc[n+](CC2=C(C(=O)O)N3C(=O)[C@@H](NC(=O)[C@@H](c4ccccc4)S(=O)(=O)[O-])[C@H]3SC2)cc1 | inactive | 4.53 µM (active) and 28.2 µM (active) | inactive |
| COc1ccc(CCn2nnnc2C2(c3ccc(C)cc3)CC2)cc1 | inactive | inactive | inactive |
| O=c1[nH]c2cc(Cl)ccc2c(O)c1-c1ccc(Oc2ccccc2)cc1 | inactive | inactive | inactive |
| Oc1ccc(/C=C/c2ccc(/C=C/c3ccc(O)cc3)c(Br)c2)cc1 | inactive | inactive | inactive |
| CC1CNCCN1S(=O)(=O)c1cccc2cnccc12 (stereo unspecified) | inactive | inactive | inactive |
| COC(=O)C(C)(N)Cc1ccc(O)cc1 (stereo unspecified) | inactive | inactive | inactive |
| CC(C)(C)c1cc(/C=C(\C#N)C(N)=S)cc(C(C)(C)C)c1O | inactive | inactive | inactive |
| COc1ccc(-c2cc3ncc(C)n3c(Nc3ncccc3C(N)=O)n2)cc1OC | inactive | inactive | inactive |
| CCSC(=N)N | inactive | inactive | inactive |
| CC1=C(/C=C/C(C)=C/C=C/C(C)=C\C(=O)O)C(C)(C)CCC1 | inactive | inactive | inactive |
| N#Cc1cc2nc(O)c(O)nc2cc1[N+](=O)[O-] | inactive | inactive | inactive |
| CC(=O)NNC(=O)N1Cc2ccccc2Oc2ccc(Cl)cc21 | inactive | inactive | inactive |
| CCCC(=O)NCCc1c2n(c3ccc(OC)cc13)CCCc1ccccc1-2 | inactive | inactive | inactive |
| Nc1ccc(N2C(=O)c3ccccc3C2=O)c(Cl)c1 | inactive | inactive | inactive |
| N#C/C(=C\c1ccc(O)c(O)c1)C(=O)NCCc1ccccc1 | inactive | inactive | inactive |
| CNc1cc(NS(=O)(=O)c2ccc(N)cc2)nc(NC)n1 | inactive | inactive | inactive |
| O=C(O)C1=CCNCC1 | inactive | inactive | inactive |
| NC1(C(=O)O)CC1 | inactive | inactive | inactive |
| N=C(N)SCCc1cnc[nH]1 | inactive | inactive | inactive |
| NCCCCN=C(N)N | inactive | inactive | inactive |
| O=c1[nH]ccc2c(O)cccc12 | inactive | inactive | inactive |
| N[C@@H](CCCC(=O)O)C(=O)O | inactive | inactive | inactive |
